Reference: PubChem BioAssay (NCI)
Compounds without any hit were thinned out: in the full panel of roughly 83,000, 20% have a hit.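 The test compound was applied at a single concentration to cells in 96-well plates for 48 hours, and percent growth was recorded.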 Values without a mark were called inactive. Activity calls are given as the source filed them. Rule for the calls: active = growth percent below 10; inactive = the rest.

Each compound was assayed on UACC-257 melanoma (assay: NCI-60 one-dose screen, 48 h (100 = growth as untreated, 0 = no growth, -100 = all killed)). Details: 10 µM.

SMILES | growth
CN(C)CCOc1nc2ccccc2c2c1-c1ccc(Cl)cc1C2=O | -68% (active)
CCOC(=O)C(CSC(c1ccccc1)(c1ccccc1)c1ccccc1)NC(=O)C(CSC(c1ccccc1)(c1ccccc1)c1ccccc1)NC(c1ccccc1)(c1ccccc1)c1ccccc1 (stereo not drawn) | 88.8%
O=C1OCC2=C1C(c1cccc(Cl)c1)c1cc3c(cc1N2CCO)CCC3 (stereo not drawn) | 46%
O=C(Nc1ccc(Cl)cc1)N1NC(c2ccc(Cl)cc2)C=C1c1ccccc1 (stereo not drawn) | 99.7%
S=c1[nH]ccn1-c1c(Cl)cccc1Cl | -4.51% (active)
Cc1ccc(NC(=O)CSc2nc3ccccc3c(=O)n2CCc2ccccc2)c(C(=O)O)c1 | 98.1%
O=S(=O)(NCCCNc1nccc(-c2c(-c3ccc(F)cc3)nc3sccn23)n1)c1ccc(F)cc1 | 57.2%
CCn1cc(C(=O)O)c(=O)c2cnc(N3CCCC3)nc21 | 97.2%
O=c1c2ccccc2nc(SCCN2CCCCC2)n1CCc1ccccc1 | 95.9%
COc1cc2cc3c(nc2cc1OC)CCN3Cc1ccc(NC(=O)c2ccc(Cl)c(C(F)(F)F)c2)cc1 | 86.6%
CN(C)C(=S)N/N=C\C=N/NC(=S)N(C)C | 33.4%
COc1cc(Cl)cc(-c2nn(-c3cccc(NC(=O)c4ccc(Cl)c(Cl)c4)c3)cc2-c2ccncc2)c1 | 84.2%
CCCCCCCCCCCCCCCC(=O)OC1[C@@H](OC(=O)CCCCCCCCCCCCCCC)[C@@H](C(=O)N[C@@H](CCCCN)C(=O)OC)O[C@H]1n1cnc2c(=O)[nH]c(NC(=O)C(C)C)nc21 (stereo partly drawn) | 90.1%
